# Reference: ChEMBL document CHEMBL3988442, “University of Dundee, Small-Polar-MMV Screening Library” (2021)
# In all, about 48,000 compounds went through this assay and about 13,000 (27%) showed an effect of 50% or more. The list shows a part of the results.
# System: Wolbachia pipientis
# Assay: Anti-Wolbachia Cell-Based Screen
# Type: functional
# Design: scale not given: in the data most compounds retested in dose-response had high values
# Settings: 5 µM
row,SMILES,Percent Effect
1,CCOc1cncc(NCCc2nnc3ccccn23)n1,-20.41%
2,CN(CCCC1CCCC1)C(=O)c1cc(CN2CCC(O)CC2)on1,-12.63%
3,Cc1nc(C)c(C(=O)NCCOc2ccc(C(F)(F)F)cn2)o1,-28.79%
4,Cc1ccc(S(=O)(=O)NC(=O)COc2cccc(C#N)c2)c(C)c1,41.14%
5,Cc1nnc(NCC(c2cccs2)N2CCCC2)c(C#N)c1C (stereo not given),15.53%
6,CCc1ncncc1C(=O)N1CCOC(c2nc(C)n[nH]2)C1 (stereo not given),2.402%
7,O=C(CC(F)(F)F)N1CCCC(c2nccn2Cc2ccncc2)C1 (stereo not given),-5.55%
8,O=C(COc1ccccc1)N1C[C@@H]2COC[C@]2(COc2cccnc2)C1.O=C(O)C(F)(F)F,107.1%
9,Cc1[nH]nc(CCC(=O)N2CCc3ncnc(NCCO)c3CC2)c1C,77.14%
10,Cn1cc(CN2CCC(c3cc(COc4ccc(Cl)cc4)[nH]n3)C2)cn1 (stereo not given),120.4%
11,CN(C)c1ccc(NC(=O)c2cccc(N(C)C)c2)nc1,-10.74%
12,O=C(NCc1cccs1)[C@H]1CC[C@@H]2[C@@H](CCN2c2ncccn2)O1.O=C(O)C(F)(F)F,16.99%
13,COCCO[C@H]1CCN(Cc2cnn(C)c2)[C@H]1Cc1cccnc1,86.22%
14,Cn1cc(C2=NOC(C(=O)NC3(c4ccccc4F)CCCC3)C2)cn1 (stereo not given),111.1%
15,COc1ncccc1C(=O)N1CCCC1c1nc(-c2ccccc2)no1 (stereo not given),-0.6104%
16,NC(=O)c1cc(NC(=O)N2CCCCCC2)ccc1F,-15.41%
17,Cc1c[nH]cc1C(=O)N1CCN(Cc2nc(C(C)C)no2)CC1,-4.204%
18,CN(Cc1ccc(Br)o1)C(=O)Nc1cccnc1,14.31%

row,SMILES,Percent Effect
1,CCCc1cc(NCCn2cccn2)n2nccc2n1,-0.5952%
2,O=C(C1CCOCC1)N(CCc1ccccc1)C1CCOC1 (stereo not given),-13.84%
3,Cn1cc(C(=O)N2CCC(c3ncc[nH]3)CC2)cn1,106%
4,CN(C)c1ccnc(-c2ccnc3c2ccn3C)n1,-3.285%
5,CC(C)N(C)Cc1cnc2n1CCN(Cc1ccco1)C2.O=C(O)C(F)(F)F.O=C(O)C(F)(F)F,165.9%
6,O=C(c1cc(CC2(NCC3CCCCC3)COC2)no1)N1CCCCC1,0.2272%
7,CCN(CC)C(=O)[C@@H]1C[C@@H](NC(=O)c2cccc(N(C)C)c2)CN1C,-6.856%
8,CCc1nc(CN2CCN(C(=O)CCc3ccccc3)CC2)cs1,19.11%
9,Cc1nc2ncnn2c2ccn(-c3cccnc3O)c(=O)c12,-8.283%
10,Cc1c[nH]c(CN2CCCn3nc(CNS(C)(=O)=O)cc3C2)n1,-1.605%
11,O=C(CCNc1ncccn1)N1CCC(Nc2cccnn2)CC1,106.9%
12,Cc1nccn1CCN(C)c1nc(-c2ccc(Cl)cc2)nc2c1CNC2,-50.51%
13,Cc1cc(CN2CCN(S(C)(=O)=O)CC(C(=O)N(C)C)C2)no1 (stereo not given),130.4%
14,CC(=O)c1cn(CC(=O)NC(C(=O)O)C(C)C)c2ccccc12 (stereo not given),-3.053%
15,CCSc1ccc(C(=O)Nc2c(C)nn(C(C)C)c2C)cn1,10.44%
16,CC(C(=O)NC1(C#N)CCCCC1)N1CCc2c(ncn2C)C1 (stereo not given),-1.256%
17,O=C(N1CCOCC1)N1CC[C@H]2[C@@H]1CCC(=O)N2c1ccccc1,-0.9647%
